Measurements taken from PubChem BioAssay AID1159580 (chemical genetic matrix, 2015).
Values joined by “and” are separate entries in the source; they are usually repeats but may differ in a detail not shown here. Identical values can stand only once. Hit rate of the full screen: of about 5,500 compounds, about 2,000 (36%) were called active. Inconclusive results (about 18%) are left out. Cut-off read from the data, not from the text of the source: active = normalized growth mostly below about 0.91 (no sharp cut-off); inconclusive = no clear call, values can overlap the other calls; inactive = mostly above about 0.92. Some of the results follow.

Assay: chemical genetic growth profiling, strain panel (AID 1159580);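 note: tested at 20 µM; growth read once vehicle control cultures reached saturation at 30 °C; 1 = growth at the plate median or of vehicle wells; lower values mean less growth of the strain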
Conditions: S. cerevisiae deletion strains, growth OD

Measured: normalized growth

Cc1cc(C(C)(C)C)c(O)c(C)c1CC1=NCCN1
inactive: locus YAL013W, strain DEP1, active compounds read low 0.986 and 1.02 | locus YAL021C, strain ccr4, active compounds read low 1.01 | locus YAL026C, strain drs2, active compounds read low 1 | locus YAL030W, strain snc1, active compounds read low 1.01 | locus YAL040C, strain CLN3, active compounds read low 1.01 | locus YBL061C, strain skt5, active compounds read low 1.02 | locus YBR009C, strain hhf1, active compounds read low 1.01 | locus YBR021W, strain FUR4, active compounds read low 1 | locus YBR023C, strain chs3, active compounds read low 1.02 | locus YBR171W, strain sec66, active compounds read low 1.02 | locus YBR229C, strain ROT2, active compounds read low 1 | locus YBR231C, strain swc5, active compounds read low 0.998 | locus YBR279W, strain paf1, active compounds read low 0.993 | locus YCL011C, strain gbp2, active compounds read low 1.01 | locus YCL016C, strain dcc1, active compounds read low 1.02 | locus YCL029C, strain bik1, active compounds read low 1.02 | locus YCL061C, strain MRC1 (second series), active compounds read low 1 | locus YCL061C, strain MRC1, active compounds read low 1.01 | locus YCL069W, strain vba3, active compounds read low 1 | locus YCR088W, strain abp1, active compounds read low 1 | locus YDL005C, strain med2, active compounds read low 0.998 | locus YDL035C, strain GPR1, active compounds read low 1 | locus YDL040C, strain nat1, active compounds read low 1 | locus YDL074C, strain BRE1, active compounds read low 0.98 | locus YDL101C, strain DUN1, active compounds read low 1 | locus YDL134C, strain PPH21, active compounds read low 0.997 | locus YDL185W, strain tfp1, active compounds read low 1.01 | locus YDL192W, strain arf1, active compounds read low 1.02 | locus YDR001C, strain nth1, active compounds read low 0.993 | locus YDR069C, strain doa4, active compounds read low 1.01 | locus YDR101C, strain arx1, active compounds read low 0.993 | locus YDR137W, strain rgp1, active compounds read low 1.06 | locus YDR150W, strain NUM1, active compounds read low 1 | locus YDR159W, strain sac3, active compounds read low 0.991 | locus YDR162C, strain NBP2, active compounds read low 0.991 | locus YDR195W, strain ref2 0.99 | locus YDR297W, strain sur2, active compounds read low 1 | locus YDR318W, strain mcm21, active compounds read low 1.01 | locus YDR334W, strain swr1, active compounds read low 1.01 | locus YDR335W, strain msn5, active compounds read low 1 | locus YDR363W, strain ESC2, active compounds read low 1.01 | locus YDR388W, active compounds read low 1 | locus YDR392W, strain spt3, active compounds read low 0.954 | locus YDR502C, strain sam2, active compounds read low 1 | locus YEL003W, strain gim4, active compounds read low 0.981 | locus YEL037C, strain rad23, active compounds read low 1 | locus YEL061C, strain CIN8 (second series), active compounds read low 0.998 | locus YEL061C, strain CIN8, active compounds read low 0.997 | locus YER002W, strain NOP16, active compounds read low 0.998 | locus YER015W, strain faa2, active compounds read low 0.998 | locus YER016W, strain bim1, active compounds read low 1 | locus YER110C, active compounds read low 1.02 | locus YER111C, strain swi4, active compounds read low 1 | locus YER155C, strain BEM2 (second series), active compounds read low 0.991 | locus YER155C, strain BEM2, active compounds read low 0.996 | locus YER167W, strain BCK2, active compounds read low 0.998 | locus YFR010W, strain ubp6, active compounds read low 0.999 | locus YGL078C, strain dbp3, active compounds read low 1.01 | locus YGL086W, strain mad1, active compounds read low 1 | locus YGL167C, strain pmr1, active compounds read low 1 | locus YGL173C, strain kem1, active compounds read low 1.01 | locus YGL227W, strain vid30, active compounds read low 1 | locus YGL240W, strain doc1, active compounds read low 0.992 | locus YGL248W, strain PDE1, active compounds read low 1 | locus YGL253W, strain hxk2, active compounds read low 1.01 | locus YGR078C, strain PAC10, active compounds read low 1 and 0.998 | locus YGR135W, strain pre9, active compounds read low 1.01 | locus YGR229C, strain SMI1, active compounds read low 1.01 | locus YGR252W, strain gcn5, active compounds read low 0.967 | locus YHR013C, strain ard1, active compounds read low 1.01 | locus YHR027C, strain rpn1, active compounds read low 1.02 | locus YHR030C, strain SLT2, active compounds read low 0.998 and 0.968 | locus YHR079C, strain IRE1 (second series), active compounds read low 1.01 | locus YHR079C, strain IRE1, active compounds read low 0.977 | locus YHR094C, strain hxt1, active compounds read low 0.994 | locus YHR129C, strain ARP1, active compounds read low 1.01 | locus YHR142W, strain chs7, active compounds read low 0.997 | locus YHR200W, strain rpn10, active compounds read low 0.994 | locus YIL066C, strain RNR3, active compounds read low 1 | locus YIL073C, strain SPO22, active compounds read low 1.04 | locus YIL125W, strain kgd1, active compounds read low 1 | locus YIR030C, strain dcg1, active compounds read low 1.01 | locus YJL092W, strain hpr5, active compounds read low 1.01 | locus YJL095W, strain BCK1 (second series), active compounds read low 1.01 | locus YJL095W, strain BCK1, active compounds read low 1 and 0.981 | locus YJL115W, strain asf1, active compounds read low 1 | locus YJL129C, strain trk1, active compounds read low 0.993 | locus YJL134W, strain LCB3, active compounds read low 0.997 | locus YJL154C, strain vps35, active compounds read low 1 | locus YJL164C, strain tpk1, active compounds read low 1 | locus YJL166W, strain qcr8, active compounds read low 1.01 | locus YJL168C, strain set2, active compounds read low 1.01 | locus YJL187C, strain SWE1 (second series), active compounds read low 1 | locus YJL187C, strain SWE1, active compounds read low 1 | locus YJR043C, strain POL32, active compounds read low 0.982
